In PubChem BioAssay (EPA / NIEHS):
Inconclusive results are not listed. Activity calls are given as the source filed them. Rule for the calls: active = hit-call score of the fitted dose curve at least 0.9, where 1 is the maximum; inconclusive = response in the unintended direction; inactive = score below 0.9.

Key:
[1] = molecular target: rat Adrenergic Receptor, Beta (Adrb), Non-selective Binding, Adrb1 (gene 24925) (UniProt P18090); test: NVS_GPCR_rAdrb_NonSelective: NovaScreen (NVS) G Protein-Coupled Receptor Assay for rat Adrenergic Receptor, Beta (Adrb), Non-selective Binding (AID 2283298)
Sequence of rat Adrenergic Receptor, Beta (Adrb), Non-selective Binding, Adrb1 (gene 24925) (P18090 whole entry, looked up): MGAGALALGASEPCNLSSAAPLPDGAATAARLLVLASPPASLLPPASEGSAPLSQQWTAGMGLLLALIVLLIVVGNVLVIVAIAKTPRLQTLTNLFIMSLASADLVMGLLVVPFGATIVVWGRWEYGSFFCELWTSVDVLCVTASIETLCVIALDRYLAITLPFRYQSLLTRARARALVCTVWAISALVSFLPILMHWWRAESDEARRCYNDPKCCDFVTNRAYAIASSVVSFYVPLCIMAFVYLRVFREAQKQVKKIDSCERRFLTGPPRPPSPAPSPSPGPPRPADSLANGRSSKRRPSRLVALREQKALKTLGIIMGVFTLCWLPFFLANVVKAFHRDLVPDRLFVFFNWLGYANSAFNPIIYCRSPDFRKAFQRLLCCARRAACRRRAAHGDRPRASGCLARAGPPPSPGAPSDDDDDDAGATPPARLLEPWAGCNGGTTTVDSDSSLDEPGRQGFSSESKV
Outline: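 Non-selective beta-adrenergic radioligand binding in rat cortical membranes, 1 h incubation, filter-based scintillation read-out. Primary screen 25 uM in duplicate; hits retested in concentration-response up to 50 uM, DMSO baseline.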

[2] = molecular target: mouse Cholecystokinin, CCK1 Receptor (CCKA), Cckar (gene 12425) (UniProt O08786); test: NVS_GPCR_mCCKAPeripheral: NovaScreen (NVS) G Protein-Coupled Receptor Assay for mouse Cholecystokinin, CCK1 Receptor (CCKA) (AID 2283285)
Sequence of mouse Cholecystokinin, CCK1 Receptor (CCKA), Cckar (gene 12425) (O08786 whole entry, looked up): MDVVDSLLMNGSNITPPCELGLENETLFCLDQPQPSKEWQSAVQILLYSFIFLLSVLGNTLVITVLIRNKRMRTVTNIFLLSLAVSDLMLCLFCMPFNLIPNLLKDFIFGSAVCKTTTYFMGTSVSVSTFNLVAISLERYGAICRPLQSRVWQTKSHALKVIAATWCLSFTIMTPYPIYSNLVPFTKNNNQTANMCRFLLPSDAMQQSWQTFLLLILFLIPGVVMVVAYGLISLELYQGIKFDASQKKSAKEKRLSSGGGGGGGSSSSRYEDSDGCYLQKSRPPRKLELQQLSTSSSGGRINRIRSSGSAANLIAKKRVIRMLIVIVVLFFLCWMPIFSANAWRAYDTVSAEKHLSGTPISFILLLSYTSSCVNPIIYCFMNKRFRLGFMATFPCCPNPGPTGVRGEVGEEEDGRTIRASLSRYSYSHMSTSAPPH
Outline: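 Radioligand competitive displacement on mouse pancreatic membranes, 2 h incubation; filter-based scintillation counting, loss of signal versus DMSO. Single-concentration screen at 25 uM in duplicate, actives retested in concentration-response up to 50 uM.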

[3] = molecular target: rat Gamma-Aminobutyric Acid Type B Receptor (GABBR), Gabbr1 (gene 81657) (UniProt Q9Z0U4); test: NVS_GPCR_rGABBR: NovaScreen (NVS) G Protein-Coupled Receptor Assay for rat Gamma-Aminobutyric Acid Type B Receptor (GABBR) (AID 2283301)
Sequence of rat Gamma-Aminobutyric Acid Type B Receptor (GABBR), Gabbr1 (gene 81657) (Q9Z0U4 whole entry, looked up): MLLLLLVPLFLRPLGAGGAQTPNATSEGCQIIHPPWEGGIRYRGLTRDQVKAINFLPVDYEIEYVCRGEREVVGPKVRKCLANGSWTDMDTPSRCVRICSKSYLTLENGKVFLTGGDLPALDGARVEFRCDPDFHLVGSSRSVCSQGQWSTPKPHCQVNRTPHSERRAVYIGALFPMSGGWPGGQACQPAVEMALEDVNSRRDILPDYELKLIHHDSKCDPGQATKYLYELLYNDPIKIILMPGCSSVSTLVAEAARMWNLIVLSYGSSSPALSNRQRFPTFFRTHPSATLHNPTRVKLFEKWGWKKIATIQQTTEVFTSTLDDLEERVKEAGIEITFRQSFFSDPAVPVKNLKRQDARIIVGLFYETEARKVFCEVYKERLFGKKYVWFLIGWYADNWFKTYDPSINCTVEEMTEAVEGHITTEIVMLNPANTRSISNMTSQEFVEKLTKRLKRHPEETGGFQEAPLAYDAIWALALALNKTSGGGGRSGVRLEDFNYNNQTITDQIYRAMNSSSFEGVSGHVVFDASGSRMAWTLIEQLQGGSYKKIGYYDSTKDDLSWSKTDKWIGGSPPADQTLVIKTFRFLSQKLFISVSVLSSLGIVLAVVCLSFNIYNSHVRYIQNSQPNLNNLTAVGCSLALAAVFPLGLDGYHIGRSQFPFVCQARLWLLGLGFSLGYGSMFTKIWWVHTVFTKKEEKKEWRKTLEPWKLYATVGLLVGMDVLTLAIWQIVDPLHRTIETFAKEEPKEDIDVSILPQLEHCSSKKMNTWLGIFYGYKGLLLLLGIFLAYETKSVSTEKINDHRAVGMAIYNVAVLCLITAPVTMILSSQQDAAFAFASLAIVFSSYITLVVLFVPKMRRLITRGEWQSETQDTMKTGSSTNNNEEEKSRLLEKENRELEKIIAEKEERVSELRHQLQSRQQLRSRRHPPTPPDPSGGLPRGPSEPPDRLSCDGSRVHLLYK
Outline: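 Radioligand displacement on rat cortical membranes, 1 h, filter-based scintillation counting. Primary screen at 25 uM in duplicate; compounds passing threshold re-tested in concentration-response up to 50 uM; loss of binding fitted against DMSO.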

Adra2b (gene 24174) = Adra2b (gene 24174) (UniProt P19328); test: NVS_GPCR_rmAdra2B: NovaScreen (NVS) G Protein-Coupled Receptor Assay for hybird cells Adrenergic, Alpha 2B Receptor (Adra2B) (AID 2283306)
Sequence of Adra2b (gene 24174) (P19328 whole entry, looked up): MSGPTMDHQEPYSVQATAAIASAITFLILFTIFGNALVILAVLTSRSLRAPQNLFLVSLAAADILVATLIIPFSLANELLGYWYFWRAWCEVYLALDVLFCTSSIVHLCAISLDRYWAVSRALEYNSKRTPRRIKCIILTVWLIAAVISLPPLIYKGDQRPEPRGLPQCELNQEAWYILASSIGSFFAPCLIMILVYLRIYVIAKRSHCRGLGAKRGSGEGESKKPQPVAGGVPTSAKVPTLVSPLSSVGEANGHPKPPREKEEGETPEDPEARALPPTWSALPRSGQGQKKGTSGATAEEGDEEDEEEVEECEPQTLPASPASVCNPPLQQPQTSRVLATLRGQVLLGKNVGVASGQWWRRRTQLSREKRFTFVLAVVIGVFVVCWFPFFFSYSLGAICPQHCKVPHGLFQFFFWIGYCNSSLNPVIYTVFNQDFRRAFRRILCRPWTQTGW
Outline: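 Radioligand filter-binding assay on membrane proteins from neuroglioma/blastoma hybrid cells (rodent), 1 h after dosing; scintillation counting, loss of signal vs DMSO. Primary screen in duplicate at 25 uM, actives then run in concentration series.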

[4] = molecular target: rat Adrenergic, Alpha 1, Non-selective Receptor (Adra1), Adra1a (gene 29412) (UniProt P43140); test: NVS_GPCR_rAdra1_NonSelective: NovaScreen (NVS) G Protein-Coupled Receptor Assay for rat Adrenergic, Alpha 1, Non-selective Receptor (Adra1) (AID 2283289)
Sequence of rat Adrenergic, Alpha 1, Non-selective Receptor (Adra1), Adra1a (gene 29412) (P43140 whole entry, looked up): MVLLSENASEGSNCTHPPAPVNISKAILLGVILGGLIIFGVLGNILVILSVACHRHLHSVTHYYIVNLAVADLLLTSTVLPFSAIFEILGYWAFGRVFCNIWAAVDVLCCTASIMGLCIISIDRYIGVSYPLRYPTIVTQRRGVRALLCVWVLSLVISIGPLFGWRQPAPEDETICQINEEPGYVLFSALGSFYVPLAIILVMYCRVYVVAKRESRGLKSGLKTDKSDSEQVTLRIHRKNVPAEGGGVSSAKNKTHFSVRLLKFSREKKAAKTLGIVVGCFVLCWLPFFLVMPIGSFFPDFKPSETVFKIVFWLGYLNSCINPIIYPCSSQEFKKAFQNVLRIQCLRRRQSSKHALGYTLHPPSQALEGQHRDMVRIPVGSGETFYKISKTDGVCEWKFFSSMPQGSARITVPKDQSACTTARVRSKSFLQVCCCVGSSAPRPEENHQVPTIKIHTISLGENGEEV
Outline: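 Rat forebrain membranes; radioligand displacement read by filter-based scintillation counting 1 h after dosing. Primary screen in duplicate at 25 uM; hits (e.g. ≥30% inhibition) rerun as concentration–response to 50 uM max. Fitted versus DMSO.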

[5] = molecular target: rat Serotonin, 5-Hydroxytryptamine Receptor 1 (5HT1), Non-Selective Binding, Htr1a (gene 24473) (UniProt P19327); test: NVS_GPCR_r5HT1_NonSelective: NovaScreen (NVS) G Protein-Coupled Receptor Assay for rat Serotonin, 5-Hydroxytryptamine Receptor 1 (5HT1), Non-Selective Binding (AID 2283286)
Sequence of rat Serotonin, 5-Hydroxytryptamine Receptor 1 (5HT1), Non-Selective Binding, Htr1a (gene 24473) (P19327 whole entry, looked up): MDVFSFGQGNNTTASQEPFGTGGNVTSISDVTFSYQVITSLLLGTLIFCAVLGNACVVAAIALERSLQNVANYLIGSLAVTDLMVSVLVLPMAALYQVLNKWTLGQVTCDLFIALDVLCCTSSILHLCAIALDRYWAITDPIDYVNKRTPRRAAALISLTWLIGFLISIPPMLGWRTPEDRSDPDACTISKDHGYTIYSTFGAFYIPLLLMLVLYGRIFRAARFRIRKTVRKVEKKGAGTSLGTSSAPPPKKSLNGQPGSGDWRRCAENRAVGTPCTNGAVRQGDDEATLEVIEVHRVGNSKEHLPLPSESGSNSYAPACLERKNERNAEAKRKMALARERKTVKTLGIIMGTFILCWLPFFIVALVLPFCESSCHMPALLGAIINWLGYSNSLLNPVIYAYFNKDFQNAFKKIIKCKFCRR
Outline: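 Rat cortical membranes, radioligand displacement, 1 h incubation, read by filter scintillation. Primary screen in duplicate at 25 uM. Hits (e.g. ≥30% inhibition) went to concentration-response up to 50 uM, fitted as loss of binding versus DMSO.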

[6] = tested on: 5-hydroxytryptamine receptor 2C (pig); test: NVS_GPCR_p5HT2C: NovaScreen (NVS) G Protein-Coupled Receptor Assay for pig Serotonin, 5-Hydroxytryptamine Receptor 2C (5HT2C) (AID 2283288)
Outline: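 Pig choroid plexus membranes; radioligand competitive binding, filter-based scintillation counting, read 1 h after dosing. Primary screen in duplicate at 25 uM; actives then run as concentration series; loss of signal versus DMSO baseline.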

[7] = tested on: rabbit Platelet Activating Factor Receptor (PAF), gene 100354046; test: NVS_GPCR_rabPAF: NovaScreen (NVS) G Protein-Coupled Receptor Assay for rabbit Platelet Activating Factor Receptor (PAF) (AID 2283287)
Outline: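 Rabbit platelet membrane preparation; radioligand displacement read by filter-based scintillation counting 1 h after dosing, loss of signal versus DMSO. Primary screen in duplicate at 25 uM, actives followed up in concentration series.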

[8] = molecular target: guinea pig Serotonin, 5-Hydroxytryptamine Receptor 4 (5HT4), HTR4 (gene 100135548) (UniProt O70528); test: NVS_GPCR_g5HT4: NovaScreen (NVS) G Protein-Coupled Receptor Assay for guinea pig Serotonin, 5-Hydroxytryptamine Receptor 4 (5HT4) (AID 2283294)
Sequence of guinea pig Serotonin, 5-Hydroxytryptamine Receptor 4 (5HT4), HTR4 (gene 100135548) (O70528 whole entry, looked up): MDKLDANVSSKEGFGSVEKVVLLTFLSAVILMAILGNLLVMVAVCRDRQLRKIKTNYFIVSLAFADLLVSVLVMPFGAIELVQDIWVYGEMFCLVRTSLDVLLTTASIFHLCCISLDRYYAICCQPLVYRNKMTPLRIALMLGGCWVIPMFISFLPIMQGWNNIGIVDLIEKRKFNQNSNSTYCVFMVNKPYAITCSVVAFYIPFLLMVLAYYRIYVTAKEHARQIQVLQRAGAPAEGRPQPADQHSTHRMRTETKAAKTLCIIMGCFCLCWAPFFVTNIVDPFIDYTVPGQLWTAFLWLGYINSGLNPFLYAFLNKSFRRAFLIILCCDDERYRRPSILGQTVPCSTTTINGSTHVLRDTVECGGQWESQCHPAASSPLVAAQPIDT
Outline: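 Guinea pig striatal membranes; radioligand competitive displacement, filtration and scintillation counting after 1 h. Primary screen in duplicate at 25 uM; actives then tested in concentration series; loss of binding signal fitted relative to DMSO.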

[9] = molecular target: rat Serotonin, 5-Hydroxytryptamine Receptor (5HT), Non-Selective Binding, Htr1a (gene 24473) (UniProt P19327); test: NVS_GPCR_r5HT_NonSelective: NovaScreen (NVS) G Protein-Coupled Receptor Assay for rat Serotonin, 5-Hydroxytryptamine Receptor (5HT), Non-Selective Binding (AID 2283295)
Outline: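 Radioligand displacement on rat cortical membranes, 1 h incubation, filter-based scintillation counting. Primary duplicates at 25 uM, actives retested in concentration series; loss of signal fitted against DMSO as baseline.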

[10] = molecular target: rat Adrenergic, Alpha 1A Receptor (Adra1A), Adra1a (gene 29412) (UniProt P43140); test: NVS_GPCR_rAdra1A: NovaScreen (NVS) G Protein-Coupled Receptor Assay for rat Adrenergic, Alpha 1A Receptor (Adra1A) (AID 2283296)
Sequence of rat Adrenergic, Alpha 1A Receptor (Adra1A), Adra1a (gene 29412) (P43140 whole entry, looked up): as the sequence (P43140 whole entry, looked up) above
Outline: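 Rat cortical membranes pretreated with chlorethyl clonidine; competitive radioligand displacement, 1 h. Filter-based scintillation counting. Primary screen in duplicate at 25 uM, actives followed in concentration series.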

[11] = tested on: rat Adrenergic, Alpha 1B Receptor (Adra1B), gene 24173; test: NVS_GPCR_rAdra1B: NovaScreen (NVS) G Protein-Coupled Receptor Assay for rat Adrenergic, Alpha 1B Receptor (Adra1B) (AID 2283297)
Outline: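 Rat liver membranes, radioligand displacement with filter-based scintillation detection, 1 h incubation. Primary screen in duplicate at 25 uM; actives retested in concentration series; activity relative to DMSO.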

[12] = molecular target: rat Adrenergic Receptor, Alpha 2 (Adra2), Non-selective Binding, Adra2a (gene 25083) (UniProt P22909); test: NVS_GPCR_rAdra2_NonSelective: NovaScreen (NVS) G Protein-Coupled Receptor Assay for rat Adrenergic Receptor, Alpha 2 (Adra2), Non-selective Binding (AID 2283299)
Sequence of rat Adrenergic Receptor, Alpha 2 (Adra2), Non-selective Binding, Adra2a (gene 25083) (P22909 whole entry, looked up): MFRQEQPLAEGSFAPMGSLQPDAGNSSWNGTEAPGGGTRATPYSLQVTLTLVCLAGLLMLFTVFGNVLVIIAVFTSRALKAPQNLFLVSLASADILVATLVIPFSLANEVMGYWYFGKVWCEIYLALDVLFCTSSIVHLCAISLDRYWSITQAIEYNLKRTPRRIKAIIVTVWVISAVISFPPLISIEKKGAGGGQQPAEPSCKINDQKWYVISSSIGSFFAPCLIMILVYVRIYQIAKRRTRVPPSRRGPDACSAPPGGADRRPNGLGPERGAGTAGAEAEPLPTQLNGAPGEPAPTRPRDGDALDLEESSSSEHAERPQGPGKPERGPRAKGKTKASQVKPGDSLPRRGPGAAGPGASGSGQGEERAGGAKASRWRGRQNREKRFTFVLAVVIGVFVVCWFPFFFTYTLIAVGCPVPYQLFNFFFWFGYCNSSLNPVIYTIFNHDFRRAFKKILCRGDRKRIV
Outline: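 Rat cortical membranes, radioligand competitive displacement read by filter-based scintillation counting 1.25 hours after dosing. Primary screen in duplicate at 25 uM; actives followed up in concentration series.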

[13] = molecular target: rat Histamine Receptor (H3), Hrh3 (gene 85268) (UniProt Q9QYN8); test: NVS_GPCR_rH3: NovaScreen (NVS) G Protein-Coupled Receptor Assay for rat Histamine Receptor (H3) (AID 2283303)
Sequence of rat Histamine Receptor (H3), Hrh3 (gene 85268) (Q9QYN8 whole entry, looked up): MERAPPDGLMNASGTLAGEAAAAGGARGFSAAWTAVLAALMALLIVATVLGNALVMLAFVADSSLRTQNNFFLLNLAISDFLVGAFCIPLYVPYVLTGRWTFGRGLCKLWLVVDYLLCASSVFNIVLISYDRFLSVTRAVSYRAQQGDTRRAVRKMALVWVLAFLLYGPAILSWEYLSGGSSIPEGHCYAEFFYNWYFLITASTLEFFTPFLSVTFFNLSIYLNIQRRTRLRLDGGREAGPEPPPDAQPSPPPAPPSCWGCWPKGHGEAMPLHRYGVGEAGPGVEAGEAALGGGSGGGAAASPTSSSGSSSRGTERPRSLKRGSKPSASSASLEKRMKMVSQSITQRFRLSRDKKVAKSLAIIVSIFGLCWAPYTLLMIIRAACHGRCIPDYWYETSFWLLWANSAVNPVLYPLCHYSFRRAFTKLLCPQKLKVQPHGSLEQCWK
Outline: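 Rat forebrain membranes incubated 1 h with compound; radioligand displacement measured by filter-based scintillation counting. Single-concentration duplicates at 25 µM, then concentration-response up to 50 µM, relative to DMSO.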

[14] = molecular target: rat Corticotropin Releasing Factor Receptor (CRF), Crhr1 (gene 58959) (UniProt P35353); test: NVS_GPCR_rCRF: NovaScreen (NVS) G Protein-Coupled Receptor Assay for rat Corticotropin Releasing Factor Receptor (CRF) (AID 2283300)
Outline: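 Rat cortical membranes used as receptor source in a radioligand competitive displacement binding assay; scintillation read 2 h after dosing. Primary screen run in duplicate at 25 uM; loss of signal versus DMSO baseline indicates binding.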

[15] = molecular target: Metabotropic glutamate receptor 1 (Rattus norvegicus) (UniProt P23385); test: NVS_GPCR_rmMGluR1: NovaScreen (NVS) G Protein-Coupled Receptor Assay for rat Glutamate Metabotropic Receptor 1 (MGluR1) (AID 2283305)
Outline: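 Rat cerebellum membrane preparation, radioligand displacement binding read by filter-based scintillation counting 1 hour after dosing. Initial duplicate single-point screen at 25 uM, then concentration-response up to 50 uM; loss of signal versus DMSO baseline scored.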

[16] = molecular target: guinea pig Bradykinin Receptor B2 (BK2), BDKRB2 (gene 100135486) (UniProt O70526); test: NVS_GPCR_gBK2: NovaScreen (NVS) G Protein-Coupled Receptor Assay for guinea pig Bradykinin Receptor B2 (BK2) (AID 2283292)
Outline: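 Radioligand displacement on guinea pig ileum membranes for 1 h, read by filter-based scintillation counting; loss of signal relative to DMSO. Compounds were screened in duplicate at 25 uM, and those passing the threshold were retested in concentration-response up to 50 uM.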

[17] = molecular target: mouse Cholecystokinin, CCK2 Receptor (CCKB), Cckbr (gene 12426) (UniProt P56481); test: NVS_GPCR_mCKKBCentral: NovaScreen (NVS) G Protein-Coupled Receptor Assay for mouse Cholecystokinin, CCK2 Receptor (CCKB) (AID 2283293)
Outline: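 Radioligand displacement binding on mouse forebrain membranes, 2 h exposure, filter-based scintillation counting. Primary screen in duplicate at 25 uM; actives (e.g. ≥30% inhibition) retested in concentration-response up to 50 uM; loss of binding signal relative to DMSO.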

Compound: O=Cc1ccco1
- outcome [1]: inactive

Compound: O=[N+]([O-])c1ccc(Oc2ccc(Cl)cc2Cl)cc1
- outcome [2]: inactive
- AC50 [1]: 0.52 µM (active)

Compound: ClCCOCCCl
- outcome [3]: inactive

Compound: C[C@]12C=CC3=C4CCC(=O)C=C4CC[C@H]3[C@@H]1CC[C@@H]2O
- AC50 (Adra2b (gene 24174)): 20.7 µM (active)

Compound: C=CCc1ccc2c(c1)OCO2
- outcome [4]: inactive

Compound: Cc1ccc(N=C=O)cc1N=C=O
- outcome [5]: inactive

Compound: CC(C)(O)c1cnn2c(-c3ccc(F)c(-c4c(F)cccc4C#N)c3)cnc2n1
- outcome [6]: inactive
- outcome [3]: inactive

Compound: COP(=S)(OC)SCN1C(=O)c2ccccc2C1=O
- outcome [5]: inactive
- AC50 [7]: 14.9 µM (active)

Compound: Clc1ccc(C(c2ccc(Cl)cc2)C(Cl)Cl)cc1
- outcome [6]: inactive

Compound: CC(C)N(Cc1ccccc1)C(=O)C(C)(C)C
- AC50 [7]: 13.1 µM (active)

Compound: CCOC(=O)[C@]1(c2ccccc2)Oc2ccccc2[C@@H]1N
- AC50 [5]: 1.08 µM (active)
- AC50 [7]: 7.6 µM (active)
- AC50 [6]: 1.29 µM (active)
- AC50 [4]: 0.184 µM (active)
- AC50 [8]: 4.94 µM (active)
- AC50 [9]: 2.49 µM (active)
- AC50 [10]: 0.38 µM (active)
- AC50 [11]: 0.456 µM (active)
- AC50 [1]: 2.61 µM (active)
- AC50 [12]: 3.76 µM (active)
- AC50 [13]: 10.2 µM (active)
- AC50 (Adra2b (gene 24174)): 1.76 µM (active)

Compound: CN(C)[C@@H]1C(=O)C(C(N)=O)=C(O)[C@@]2(O)C(=O)C3=C(O)c4c(O)cccc4[C@@](C)(O)[C@H]3C[C@@H]12
- AC50 [2]: 25 µM (active)

Compound: COC(=O)c1ccccc1N
- outcome [14]: inactive

Compound: CCCCCCCCn1sccc1=O
- AC50 [8]: 20.2 µM (active)
- AC50 [13]: 10.6 µM (active)
- AC50 [15]: 21.2 µM (active)
- AC50 (Adra2b (gene 24174)): 26 µM (active)

Compound: CC(C)COC(=O)c1ccccc1C(=O)OCC(C)C
- outcome [8]: inactive

Compound: Cc1ccc(N)c(N)c1
- outcome [8]: inactive

Compound: Oc1ccccc1Cl
- outcome [7]: inactive

Compound: [Cl-].[Cl-].[Hg+2]
- AC50 [2]: 18 µM (active)
- AC50 [7]: 36.7 µM (active)
- AC50 [4]: 2.86 µM (active)
- AC50 [16]: 25 µM (active)
- AC50 [17]: 38.6 µM (active)
- AC50 [8]: 7.68 µM (active)
- AC50 [10]: 12.1 µM (active)
- AC50 [11]: 3.96 µM (active)
- AC50 [1]: 35.7 µM (active)
- AC50 [12]: 6.48 µM (active)
- AC50 [3]: 18.4 µM (active)
- AC50 [13]: 24.6 µM (active)
- AC50 [15]: 14 µM (active)
- AC50 (Adra2b (gene 24174)): 6.72 µM (active)
